Rows were chosen to be rich in hits. Some 6.2% of all compounds tested hit in one or more screens of this group.
AHR act = activators of human aryl hydrocarbon receptor; P35869; AHR-responsive luciferase reporter cells, luminescence; activation, % at 5 µM; 320,000 compounds, 2.5% hits; AID 2796; in the data active = activation above about 47%
NTR1 agonist = agonists of human neurotensin receptor NTR1. P30989. NTR1-U2OS beta-arrestin-GFP spot imaging, agonist mode. activation, % at 20 µM. 330,000 compounds, 0.17% hits. AID 493036;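 active = activation at or above 40% of the spot to cytoplasm intensity ratio, with at least 20 cells analyzed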
Target sequence (P30989 whole entry, looked up): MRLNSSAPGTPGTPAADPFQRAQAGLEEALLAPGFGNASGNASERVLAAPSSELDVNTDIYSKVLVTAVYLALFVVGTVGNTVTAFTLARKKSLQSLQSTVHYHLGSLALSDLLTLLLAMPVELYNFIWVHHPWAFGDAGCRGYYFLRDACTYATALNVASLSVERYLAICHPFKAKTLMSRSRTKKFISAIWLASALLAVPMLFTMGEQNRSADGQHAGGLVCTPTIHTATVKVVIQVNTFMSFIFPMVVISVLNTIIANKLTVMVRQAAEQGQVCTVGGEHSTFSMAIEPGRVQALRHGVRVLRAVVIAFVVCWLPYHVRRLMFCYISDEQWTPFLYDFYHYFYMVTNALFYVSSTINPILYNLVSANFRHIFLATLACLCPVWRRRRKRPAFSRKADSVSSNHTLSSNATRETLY
Mot1-301 SUMO = blocks SUMOylation pathway, rescuing yeast Mot1-301 growth; growth rescue, % at 18.8 µM; 320,000 compounds, 1% hits; S. cerevisiae Mot1-301 growth rescue, ATP luminescence, 38.5C; percent above DMSO median, 100 means doubled; AID 2716;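 active = every valid replicate shows activation above 250% relative to neutral control wells; inactive = the rest, any valid replicate at or below 250%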
Cardio protect = protects H9c2 cardiomyocytes from peroxide injury | 360,000 compounds, 0.63% hits | protection from H2O2 cell death, % at 20 µM | H2O2 injury protection, ATPLite, 2 h;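 active = compounds giving at least 50% protection of heart cells from peroxide-induced death in the single-dose screen, raw or plate-pattern-corrected value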
AI-2 QS modul = Vibrio harveyi AI-2 quorum sensing modulation | Vibrio harveyi JMH597 AI-2 luminescence/OD600 ratio, 9 h; hits give low values; strain lacks LuxN and CqsS sensors; 0 = neutral-control median | activity change, % at 7.5 µM | 300,000 compounds, 0.4% hits | AID 2094; in the data active = activity change below about -75%, passing the limit was not always enough;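 also: luminescence divided by OD600 gain over 9 h not by final OD600 alone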
NR3A LBD binder = modulators (binders) of human NR3A ligand-binding domain; AID 1259313; 340,000 compounds, 2.5% hits; NR3A LBD differential scanning fluorimetry, Tm shift; 0% = protein alone, 100% = glycine-bound protein; Tm shift relative to glycine control, % at 25 µM;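 active = melting temperature shift of at least 10% of the positive control shift, at one fixed dose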
Numbers stand for hits; i = inactive; nt = no result given.

SMILES	AHR act	NTR1 agonist	Mot1-301 SUMO	Cardio protect	AI-2 QS modul	NR3A LBD binder
CNC(=O)c1[nH]cnc1C(=O)Nc1cccc(Cl)c1	55	i	i	i	nt	i
CC(=O)Nc1cccc(-c2ccnc3c2CC(C(=O)NCc2ccc(F)c(F)c2)O3)c1 (stereo not drawn)	nt	nt	nt	i	nt	nt
CCC(=O)N1CCN(c2ccccc2NC(=O)COc2ccccc2Cl)CC1	68	i	i	i	i	i
COc1ccc(-c2csc(C)n2)cc1OC	i	i	nt	i	i	i
O=[N+]([O-])c1ccc(-c2cnc(SCc3ccccc3Cl)[nH]2)cc1	i	i	i	i	i	13
Cc1ccc2[nH]cc(C(=O)CCl)c2c1	i	i	i	i	i	38
CC(C)NC(=S)N/N=C/c1c[nH]c2ccccc12	129	i	i	i	i	i
COc1ccc(S(=O)(=O)N=N/C=C2\C=CC=CN2O)cc1OC	nt	nt	nt	i	nt	nt
COCCn1c(NCc2ccccc2)nc2c1c(=O)[nH]c(=O)n2C	i	i	i	i	i	i
CN(CC(=O)NCc1ccc2c(c1)OCO2)S(=O)(=O)c1ccc(F)cc1	i	i	i	i	i	i
CCCOc1ccc(/C=N/NC(=S)Nc2ccccc2[N+](=O)[O-])c(O)c1	i	nt	i	nt	i	12
CC1(Cc2ccc3ccccc3n2)C(=O)Nc2ccc(OC(F)(F)F)cc21 (stereo not drawn)	nt	nt	nt	i	nt	nt
CCOC(=O)c1sc(N)c(C#N)c1CSc1nc2ccc(C)cc2[nH]1	70.1	i	i	i	i	i
Cc1cc(C)n(CCc2nc(-c3ccc(C(C)(C)C)cc3)cs2)n1	i	i	i	i	i	12
CC(C)c1ccc(CC(=O)N2CCC2(C)C(=O)NS(=O)(=O)c2cccc(C#N)c2)cc1 (stereo not drawn)	nt	nt	nt	i	nt	nt
C=CCN(CC=C)CCOc1cccc2ccccc12	i	i	i	i	i	12
Cc1cc(NS(=O)(=O)c2ccc(Nc3nc(-c4ccc(O)cc4)cs3)cc2)no1	60.1	i	i	i	i	i
COc1ccc(N(CC(=O)Nc2ccc3c(c2)OCO3)S(=O)(=O)c2c(C)nn(C)c2C)cc1	59	i	i	i	i	i
C[C@H](CO)N1C[C@H](C)[C@@H](CN(C)C(=O)Nc2cccc(F)c2)Oc2ncc(Br)cc2C1=O	nt	nt	nt	i	nt	nt
CC(OC(=O)c1cccc(N(C)C)c1)C(=O)N1CCc2ccccc2C1 (stereo not drawn)	i	i	i	i	nt	i
CCN1C(=O)C(F)(CC)C(=O)c2ccccc21 (stereo not drawn)	i	i	i	i	i	13
COc1cc2c(cc1OC)C(COc1ccc(F)cc1)NCC2 (stereo not drawn)	i	i	i	i	i	271
Cc1ccc(N(CC(=O)N2CCN(Cc3ccccc3)CC2)S(C)(=O)=O)cc1C	i	i	i	i	i	i
COc1ccc(Cl)cc1NC(=O)C/C(C)=N/NC(=O)CC#N	72	i	i	i	i	i
CC1(C(=O)Nc2cccc(S(=O)(=O)N3CCOCC3)c2)Cc2ccccc2C(=O)O1 (stereo not drawn)	i	i	i	i	i	i
SMILES	AHR act	NTR1 agonist	Mot1-301 SUMO	Cardio protect	AI-2 QS modul	NR3A LBD binder
O=[N+]([O-])c1ccccc1S(=O)(=O)Nc1nc2ccccc2s1	i	i	i	i	i	i
COCCNc1nc(NCc2ccc(NC(C)=O)cc2)c2sc(-c3ccccc3)cc2n1	nt	nt	nt	i	nt	nt
O=C1c2cccc3c([N+](=O)[O-])ccc(c23)C(=O)N1CCc1ccccn1	i	i	i	i	i	i
Cc1cc(C)n(-c2nc(Nc3ccccc3)nc(-n3nc(C)cc3C)n2)n1	i	i	i	i	i	i
CC(=O)c1ccc(-c2cnc3c(NC=O)cc(-c4ccc(N5CCN(C)CC5)cc4)cn23)cc1	nt	nt	nt	i	nt	nt
CCOC(=O)Cc1csc(SCC(=O)N(CC(C)C)c2c(N)n(Cc3ccccc3)c(=O)[nH]c2=O)n1	i	i	i	i	i	i
Cc1sc2nc(-c3ccncc3)[nH]c(=O)c2c1-c1ccccc1	54	i	i	nt	i	nt

Screening data (PubChem BioAssay)
